Bioassay records deposited in PubChem by National Center for Advancing Translational Sciences (NCATS).
Sampled rows, rich in hits. Any-hit rate of the full collection: about 1%.
TrxR1 inh: qHTS Assay for Inhibitors of Mammalian Selenoprotein Thioredoxin Reductase 1 (TrxR1): qHTS. 390,000 compounds, 1% hits. Potency, µM (doses to about 114 µM), most hits filed as inhibitors. AID 588453, 2011. recombinant rTrxR1, NADPH fluorescence consumption, selenite substrate; further: nearly all actives have a fitted effect of over 65% in size
Target sequence (O89049 whole entry, looked up): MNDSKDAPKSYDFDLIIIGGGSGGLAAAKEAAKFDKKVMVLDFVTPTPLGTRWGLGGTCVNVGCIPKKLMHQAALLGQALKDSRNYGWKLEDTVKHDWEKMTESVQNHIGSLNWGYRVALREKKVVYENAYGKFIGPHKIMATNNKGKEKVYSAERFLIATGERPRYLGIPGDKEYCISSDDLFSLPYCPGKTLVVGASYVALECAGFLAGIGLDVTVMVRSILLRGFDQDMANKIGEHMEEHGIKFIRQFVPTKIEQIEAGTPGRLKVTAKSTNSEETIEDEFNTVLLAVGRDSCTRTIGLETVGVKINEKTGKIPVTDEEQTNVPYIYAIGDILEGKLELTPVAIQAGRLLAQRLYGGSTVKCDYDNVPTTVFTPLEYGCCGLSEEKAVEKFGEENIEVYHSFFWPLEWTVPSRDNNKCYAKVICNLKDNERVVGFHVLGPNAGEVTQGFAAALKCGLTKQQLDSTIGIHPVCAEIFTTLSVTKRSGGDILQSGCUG
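Rat TrxR1 (90 nM in the dispensed reagent) was pre-reduced with 400 uM NADPH for 5 min at room temperature, then incubated with compound for 15 min. After 400 uM selenite was added, NADPH fluorescence (Ex 340/Em 450 nm) was followed for 8 min.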
USP2a block: qHTS Assay for Inhibitors of Ubiquitin-specific Protease USP2a Using CHOP2 as the Reporter; 330,000 compounds, 0.01% hits; Potency, µM (top dose mostly 38.3 µM), most hits filed as inhibitors; Ubiquitin carboxyl-terminal hydrolase 2 (Homo sapiens), O75604; USP2 core, Ub-CHOP2 coupled fluorogenic reporter, 485/531
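USP2 core (10nM final) preincubated 30min RT with compound in 20mM Tris-HCl pH 8.0, 2mM CaCl2, 2mM beta-mercaptoethanol, 0.05% CHAPS; 25nM Ub-CHOP2 plus 25nM reporter substrate added, fluorescence (Ex485/Em531) read after 60min.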
Eya2 inh: qHTS Assay for Inhibitors of the Phosphatase Activity of Eya2. AID 488837, 2010. recombinant Eya2, OMFP fluorescence dephosphorylation (OMFP is methylfluorescein phosphate). 330,000 compounds, 0.006% hits. Potency, µM (top dose mostly 76.9 µM), usual class: inhibitors. Protein phosphatase EYA2 (Homo sapiens), O00167
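Eya2 (0.2 uM) preincubated 10 min at ambient with compound, then OMFP substrate added at 50 uM; 10 min reaction in 50 mM HEPES pH 7.5, 50 mM NaCl, 5 uM MgCl2, 0.05% BSA, 1 mM DTT. Fluorescence read at Ex 485/Em 525 nm.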
RGS4 inhibitor: Inhibitors of Regulator of G Protein Signaling (RGS) 4: qHTS | Regulator of G-protein signaling 4 (Homo sapiens), P49798 | Transcreener GDP fluorescence polarization, RGS4-accelerated GTP hydrolysis | Potency, µM (series often up to 114 µM), hits mostly inhibitors | 390,000 compounds, 0.039% hits | AID 504845, 2011; further: nearly all actives have a fitted effect of over 75% in size
Target sequence (P49798 whole entry, looked up): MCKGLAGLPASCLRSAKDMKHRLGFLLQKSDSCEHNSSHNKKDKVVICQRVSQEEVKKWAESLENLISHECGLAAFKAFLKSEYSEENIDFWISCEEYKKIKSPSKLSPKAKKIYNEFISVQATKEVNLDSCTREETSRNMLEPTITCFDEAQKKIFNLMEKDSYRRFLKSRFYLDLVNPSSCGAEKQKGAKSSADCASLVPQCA
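MLSMR compounds (23 nl, pin-transferred) preincubated 10 min at room temperature with a 500nM (2x) first reagent, then RGS4 at 900nM (2x) plus Transcreener GDP mix added; fluorescence polarization (620/688 nm) read before and after 90 min at 30 °C.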
GALK inhibitor: qHTS Assay for Inhibitors of Human Galactokinase (GALK) | P51570 | Purified GALK, Kinase-Glo residual ATP luminescence | Potency, µM (series often up to 57.5 µM), most hits filed as inhibitors | 270,000 compounds, 0.007% hits | AID 1868, 2009
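ATP-depletion format; final 35 uM ATP, 100 uM D-galactose, 5 nM enzyme; pH 8.0 HEPES/Mg2+ buffer; 60 min RT; luminescence read 10 min after detection reagent.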
TrxR1 substrate: qHTS Assay for Substrates of Mammalian Selenoprotein Thioredoxin Reductase 1 (TrxR1): qHTS. Thioredoxin reductase 1, cytoplasmic (Rattus norvegicus), O89049. purified TrxR1 substrate turnover, NADPH consumption readout. Potency, µM (titrated, usually from 114 µM). 390,000 compounds, 0.01% hits. AID 588456, 2011; further: nearly all actives have a fitted effect of over 50% in size
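Rat TrxR1, dispensed at 90 nM, was prereduced with 400 uM NADPH (final) for 5 min at ~22 deg C, then incubated with compound 15 min before 400 uM selenite. A first-read NADPH fluorescence drop versus no-compound background flagged substrates.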
A number is an active result; ! = not active in a repeat; [ ] = another dose, or the depositor's remark. The call rests on the fitted dose curve; in most records, active means well fitted curve in the direction sought with a large enough effect; inconclusive means small, poorly fitted or top-dose-only effect, or another doubt; inactive means no such curve, though single readings can be large; an effect the other way counts as inactive or inconclusive.

What do the screens show for `CC(C)(C)c1ccc(C(=O)C[n+]2cccc(Br)c2)cc1`?
TrxR1 inh: inactive; TrxR1 substrate: inactive

What do the screens show for `CN1CCc2c(OCC(=O)N3N=C(c4cccs4)CC3c3ccc(F)cc3)cccc2C1=O` (stereo not drawn)?
TrxR1 inh: 14.1µM; USP2a block: inactive; Eya2 inh: inactive; RGS4 inhibitor: inactive; GALK inhibitor: inactive; TrxR1 substrate: inactive

How did Cc1c(CC(=O)NCCc2ccccc2F)c(=O)oc2cc(O)c(Cl)cc12 do in these assays?
TrxR1 inh: 71µM; RGS4 inhibitor: inactive; TrxR1 substrate: inactive

Results for CC(=O)c1ccc([N+](C)(C)C)cc1 ?
TrxR1 inh: inactive; TrxR1 substrate: inactive

What do the screens show for `Cc1cc(=O)oc2cc(OC(=O)CCN3C(=O)c4ccccc4C3=O)ccc12`?
TrxR1 inh: 39.8µM; USP2a block: inactive; Eya2 inh: inactive; RGS4 inhibitor: inactive; GALK inhibitor: inactive; TrxR1 substrate: inactive

Results for COc1ccc(C(C#N)N2N=C(C)CC2(C)C)cc1OC (stereo not drawn) ?
TrxR1 inh: 39.8µM; USP2a block: inactive; Eya2 inh: inactive; RGS4 inhibitor: inactive[11.4 µM]; GALK inhibitor: inactive; TrxR1 substrate: inactive

Results for CCOc1ccc(N2C(=O)CC(NCC#N)C2=O)cc1 (stereo not drawn) ?
TrxR1 inh: 22µM; USP2a block: inactive; Eya2 inh: inactive; RGS4 inhibitor: inactive; GALK inhibitor: inactive; TrxR1 substrate: inactive

Results for COC(=O)CCC(=O)OC1(C)C(=O)C2=COC(c3ccc(OC)cc3)=CC2=C(Br)C1=O (stereo not drawn) ?
TrxR1 inh: 14.1µM; USP2a block: inactive; Eya2 inh: inactive; RGS4 inhibitor: inactive; GALK inhibitor: inactive; TrxR1 substrate: inactive

What do the screens show for `Cc1csc[n+]1CC(=O)c1ccc(I)cc1`?
TrxR1 inh: inactive; TrxR1 substrate: inactive

What do the screens show for `CCCC(=O)Oc1ccc2c(C)cc(=O)oc2c1`?
TrxR1 inh: inconclusive; USP2a block: inactive; Eya2 inh: inactive; RGS4 inhibitor: inactive; GALK inhibitor: inactive; TrxR1 substrate: inactive

Results for CC(=O)OCCCNc1cc(Sc2ccc(C)cc2)c2nonc2c1[N+](=O)[O-] ?
TrxR1 inh: 11µM; USP2a block: inactive; Eya2 inh: inactive; RGS4 inhibitor: inconclusive; GALK inhibitor: inactive; TrxR1 substrate: inactive

Results for Cc1cc(=O)n2c(C(=O)Nc3ccc(F)c(Cl)c3)c(C(=O)Nc3cccc(C)c3C)sc2n1 ?
TrxR1 inh: inactive; RGS4 inhibitor: inconclusive; TrxR1 substrate: inactive

What do the screens show for `CC(=O)Nc1cc(O)c2nonc2c1O`?
TrxR1 inh: 5.6µM; RGS4 inhibitor: inactive; TrxR1 substrate: 3.2µM

What do the screens show for `O=C(CN1CCCC(O)C1)N1c2ccccc2Sc2ccc(C(F)(F)F)cc21` (stereo not drawn)?
TrxR1 inh: inactive; USP2a block: inactive; Eya2 inh: inactive; RGS4 inhibitor: inactive; GALK inhibitor: inactive; TrxR1 substrate: inactive

How did CCOc1ccc(NC(=O)CSc2nnc3c(n2)[nH]c2ccc(S(=O)(=O)N4CCCCC4)cc23)cc1 do in these assays?
TrxR1 inh: inactive; RGS4 inhibitor: inactive; TrxR1 substrate: inactive

What do the screens show for `O=C(O)C(Oc1ccc2cc(-c3ccc(Cl)cc3)c(=O)oc2c1)c1ccccc1` (stereo not drawn)?
TrxR1 inh: 45µM; USP2a block: inactive; Eya2 inh: inactive; RGS4 inhibitor: inactive; GALK inhibitor: inactive; TrxR1 substrate: inactive

What do the screens show for `O=C(NCCO)C(=O)Nc1cc2c3c(c1)CC(=O)N3CCC2`?
TrxR1 inh: inactive; USP2a block: inactive; Eya2 inh: inactive; RGS4 inhibitor: inactive; GALK inhibitor: inactive; TrxR1 substrate: inactive

Results for Cc1cc(NS(=O)(=O)c2ccc(NC(=O)/C=C/c3ccc(C)o3)cc2)nc(C)n1 ?
TrxR1 inh: 28.2µM; USP2a block: inactive; Eya2 inh: inactive; RGS4 inhibitor: inactive; GALK inhibitor: inactive; TrxR1 substrate: inactive

What do the screens show for `O=C(/C=C/c1cccc(Cl)c1)c1ccc([N+](=O)[O-])o1`?
TrxR1 inh: 1.6µM; USP2a block: inactive; Eya2 inh: inactive; RGS4 inhibitor: inactive; TrxR1 substrate: inactive

Results for COC(=O)CCS(=O)(=O)c1nc(-c2ccccc2)cc(C(F)(F)F)n1 ?
TrxR1 inh: 17.8µM; USP2a block: inactive; Eya2 inh: inactive; RGS4 inhibitor: inconclusive; GALK inhibitor: inactive; TrxR1 substrate: inactive

What do the screens show for `O=C(Nc1ccc2nc(-c3ccc(Br)o3)[nH]c2c1)c1ccco1`?
TrxR1 inh: inactive; USP2a block: inactive; Eya2 inh: inactive; RGS4 inhibitor: inactive; GALK inhibitor: inactive; TrxR1 substrate: inactive

How did CCOc1ccccc1N1C(=O)c2ccccc2N/C1=C\N1CCN(C(=O)c2ccco2)CC1 do in these assays?
TrxR1 inh: inactive; RGS4 inhibitor: inactive; TrxR1 substrate: inactive

What do the screens show for `O=C(Nc1cc(F)ccc1F)c1cnn2c1NC(=C1CC1)C=C2C(F)F`?
TrxR1 inh: inactive; TrxR1 substrate: inactive

Results for Brc1cc(Br)c[n+](CCc2ccccc2)c1 ?
TrxR1 inh: inactive; TrxR1 substrate: inactive

What do the screens show for `CC1(C)CC(=O)C(C(C2=C(O)CC(C)(C)CC2=O)c2cccs2)C(=O)C1` (stereo not drawn)?
TrxR1 inh: 6.3µM; USP2a block: inactive; Eya2 inh: inactive; RGS4 inhibitor: inconclusive; GALK inhibitor: inactive; TrxR1 substrate: inactive

How did Cc1ccc(/C=C/C(=O)Nc2ccc(Oc3ccccc3)cc2)o1 do in these assays?
TrxR1 inh: inconclusive; USP2a block: inactive; Eya2 inh: inactive; RGS4 inhibitor: inconclusive; GALK inhibitor: inactive; TrxR1 substrate: inactive

How did O=C(CCl)c1ccc2c(c1)CCCC2 do in these assays?
TrxR1 inh: inconclusive; TrxR1 substrate: inactive

How did C[n+]1ccc(/C=C/c2ccc(C=S)cc2)c2ccccc21 do in these assays?
TrxR1 inh: inactive; TrxR1 substrate: inactive

Results for Cc1cc(-c2csc(N)n2)c(C)n1Cc1ccco1 ?
TrxR1 inh: 16µM; USP2a block: inactive; Eya2 inh: inactive; RGS4 inhibitor: inactive; GALK inhibitor: inactive; TrxR1 substrate: inactive

What do the screens show for `c1csc(C2Nc3cccc4cccc(c34)N2)c1`?
TrxR1 inh: inconclusive; USP2a block: inactive; Eya2 inh: inactive; RGS4 inhibitor: inconclusive; GALK inhibitor: inactive; TrxR1 substrate: inactive

What do the screens show for `O=C1CSC(=S)N1/N=C/c1cccnc1`?
TrxR1 inh: inconclusive; USP2a block: inactive; Eya2 inh: inactive; RGS4 inhibitor: inactive; GALK inhibitor: inactive; TrxR1 substrate: inactive

Results for Cc1ccc(/C=N/NS(=O)(=O)c2ccccc2)o1 ?
TrxR1 inh: inactive; USP2a block: inactive; Eya2 inh: inactive; RGS4 inhibitor: inactive; TrxR1 substrate: inactive
